# Assay outcomes (PubChem)
# AmpC detergent: inhibitors of E. coli AmpC beta-lactamase with detergent; hit rate 0.041% among 370,000; Potency, µM (highest dose often 114 µM), hits mostly inhibitors; AmpC hydrolysis of nitrocefin, absorbance 480 nm, 0.01% Triton; further: nearly all actives have a fitted effect of over 25% in size
# Target sequence (P00811 whole entry, looked up): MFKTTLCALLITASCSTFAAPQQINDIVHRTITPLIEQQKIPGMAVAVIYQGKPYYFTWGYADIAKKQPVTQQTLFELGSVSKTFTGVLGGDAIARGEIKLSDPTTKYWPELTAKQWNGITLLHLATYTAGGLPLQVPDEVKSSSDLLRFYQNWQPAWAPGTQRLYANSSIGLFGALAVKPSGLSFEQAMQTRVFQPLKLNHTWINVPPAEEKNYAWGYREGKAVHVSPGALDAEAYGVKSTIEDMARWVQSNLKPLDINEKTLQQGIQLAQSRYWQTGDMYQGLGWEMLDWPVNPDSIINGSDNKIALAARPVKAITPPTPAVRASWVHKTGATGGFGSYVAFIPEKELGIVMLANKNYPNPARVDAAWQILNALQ
#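 20 mM phosphate pH 7.0 + 0.01% (detergent screen) or 0.0001% Triton X-100; 5.3 nM AmpC reagent; cpd preinc 15 min RT; nitrocefin (800 uM stock) to start; A480 q20 s × 4 min; Activity was normalised to no-enzyme and no-compound control wells.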
# AmpC no deterg: inhibitors of E. coli AmpC beta-lactamase without detergent | P00811 | AmpC nitrocefin hydrolysis, absorbance 480 nm, 0.0001% Triton | Potency, µM (titrated, usually from 57.1 µM), most hits filed as inhibitors | hit rate 0.52% among 330,000 | AID 485341; further: nearly all actives have a fitted effect of over 20% in size
#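 AmpC (5.3 nM in the dispensed reagent) in 20 mM phosphate pH 7.0 with 0.01% (detergent screen) or 0.0001% Triton X-100 was preincubated with compounds for 15 min at room temperature. Nitrocefin was then added from an 800 uM solution, and hydrolysis was followed at 480 nm.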
# AMA1 RON2 block: disrupts binding of P. falciparum AMA1 to RON2. AlphaScreen AMA1-biotinylated RON2 peptide binding. Potency, µM (titrated, usually from 58.2 µM), actives largely listed as inhibitors. hit rate 0.2% among 360,000. AID 720542; further: nearly all actives have a fitted effect of over 45% in size
#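 AMA1 (3D7) with his tag at 25 nM final met compounds first, then biotinylated RON2 peptide at 25 nM; detection used donor plus acceptor beads, 10 µg/mL apiece, read by AlphaScreen after 30 min at room temperature.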
# Pf growth 96h: P. falciparum growth inhibition at 96 hours. Potency, µM (doses to about 28.7 µM), hits mostly inhibitors. AID 504834. hit rate 6.9% among 320,000. P. falciparum luciferase reporter growth, 96 h
#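 Two parasite generations (96 h, 37 C, 5% CO2) of compound exposure in infected erythrocytes (0.05% parasitemia, 2% hematocrit). Luciferase-reporter P. falciparum; decreased luminescence indicates inhibited growth, aimed at apicoplast-acting delayed death.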
# HCV inhibitor: inhibitors of hepatitis C virus infection | Potency, µM (series often up to 41.8 µM), actives largely listed as inhibitors | hit rate 3.4% among 340,000 | Huh7.5.1 HCVcc-Cre infection, luciferase reporter, 44 h
#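 Compounds are dispensed onto cells plated 4 h earlier at 1,000 per well, with HCVcc-Cre virus (about 0.5 moi) added next. Following 44 h of culture, luminescent signal is measured for 15 sec after 15 min with substrate at room temperature.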
# Pf growth 48h: inhibits P. falciparum growth in the first generation, 48 h; P. falciparum luciferase growth in erythrocytes, 48 h; Potency, µM (doses to about 28.7 µM), hits mostly inhibitors; hit rate 5.9% among 310,000; AID 504832
#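 In quantitative HTS format, infected erythrocytes bearing luciferase-reporter parasites were treated for a single generation at 37 C. Luminescence after adding detection reagent served as the growth measure.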
# Numbers stand for hits; 0 = inactive; ? = inconclusive; - = no result given; ! = not active in a repeat; [ ] = dose if it differs, or a comment. Most compounds without a hit are left out; they make up all but 11% or so of the library. The call rests on the fitted dose curve; in most records, active means well fitted curve in the direction sought with a large enough effect; inconclusive means small, poorly fitted or top-dose-only effect, or another doubt; inactive means no such curve, though single readings can be large; an effect the other way counts as inactive or inconclusive.
SMILES,AmpC detergent,AmpC no deterg,AMA1 RON2 block,Pf growth 96h,HCV inhibitor,Pf growth 48h
CCOc1ccc(C(=O)Nc2nc(C)c(C(=O)OC)s2)cc1,0,0,0,0,17.8µM,0
c1ccc(-c2csc3ncnc(NCCN4CCOCC4)c23)cc1,0,0,0,?,11µM,?
Cc1cc(C)c(NC(=O)CNC(=O)c2cc([N+](=O)[O-])ccc2N2CCOCC2)c(C)c1,?,0,0,0,25µM,?
O=C(OCC#CCNc1nnc(-c2cccc3ccccc23)o1)c1cccs1,0,0,-,0,-,?
CCOC(=O)c1ccc(NC(=O)c2c(NCc3cccs3)sc3c2CCCCC3)cc1,0,-,-,-,-,-
CCc1ccccc1NC(=O)Cn1c(=O)n(-c2ccc(C)cc2)c(=O)c2c1c1cc(C)ccc1n2C,0,-,-,-,-,-
Cc1c(C#N)c(NC(=O)CCl)n(Cc2cccs2)c1C,0,0,0,3.3µM,?,10µM
CCC(=C(c1ccc(OC)cc1)c1ccc(OC)cc1)c1cn(CC(O)CN(CCO)CCO)c2ccccc12 (centres undefined),0,0,0,?,?,9.28µM
N#Cc1c(N)n(-c2cccc(Cl)c2)c2nc3ccccc3nc12,0,-,-,-,-,-
COc1ccc(C(NC(=O)c2cccnc2)c2cc(Cl)c3cccnc3c2O)cc1OC (centres undefined),0,0,0,0,8.91µM,?
CCN(CC)c1ccc(S(=O)(=O)N2CCOCC2)cc1NC(=O)C1CC1,0,0,0,0,0,0
CCCC(C(=O)NCc1ccccc1)N(C(=O)Cn1nnc(-c2cccs2)n1)c1ccc2c(c1)OCCO2 (centres undefined),0,0,0,?,0,?
CCCOc1ccc(CNC(=O)Cn2c(=O)oc3ccccc32)cc1,0,7.9µM,0,?,?,0
CSc1cccc(NC(=O)c2cc3c(COC(C)=O)cnc(C)c3oc2=O)c1,0,-,-,-,-,-
CN1C(=O)c2cccc3c(S(=O)(=O)Nc4cccc(C(=O)O)c4)ccc1c23,0,-,-,-,-,-
CC1CCN(CCCn2c(=S)[nH]c3c(sc4ccccc43)c2=O)CC1,?,0,0,0[5.75 µM],0,0
COCCn1nnnc1C(c1cc2cc(C)ccc2[nH]c1=O)N1CCCCCC1 (centres undefined),0,0,0,0,0,0
COc1ccc(NC(=S)NCC(c2ccco2)N2CCCC2)cc1 (centres undefined),0,0,0,?,0,0
COc1ccc(/C=C(/NC(=O)c2ccccc2)C(=O)N2CCC(C)CC2)cc1,0,0,0,0,0,?
Cc1ccc(CS(=O)Cc2ccc(C(=O)NCc3ccc4c(c3)OCO4)o2)cc1 (centres undefined),0,0,0,13µM,0,0
COC(=O)c1cc(NC(=O)CN(c2ccccc2)S(=O)(=O)N(C)C)ccc1Cl,0,-,-,-,-,-
CCNc1nc(NCC)nc(-n2nc(C)cc2C)n1,0,0,0,2.1µM,?,4.1µM
Cc1ccc(OCC(=O)Nc2ccc(S(=O)(=O)Nc3cc(C)nc(C)n3)cc2)c(Br)c1,0,-,-,-,-,-
O=C(NC1(C(F)(F)F)NC(=O)N(Cc2ccccc2)C1=O)c1cccnc1 (centres undefined),?,0,0,2.94µM,0,-
Cn1cccc1Cc1nnc(SCC(=O)N2CCc3ccccc32)n1-c1ccc(F)cc1,?,0,0,0,0,0
SMILES,AmpC detergent,AmpC no deterg,AMA1 RON2 block,Pf growth 96h,HCV inhibitor,Pf growth 48h
O=C(NNc1ncnc2sccc12)c1ccc(Cl)cc1,0,0,0,0,?,0
Cc1ccccc1N1CCN(c2ncnc3scc(-c4cccs4)c23)CC1,0,0,0,0,10µM,?
Cc1cc(N/N=C/c2ccc3c(c2)OCO3)nc2ccccc12,0,0,0,4.7µM,?,?
O=c1cnn(Cc2c(Cl)cccc2Cl)c2ccccc12,0,0,0,9.28µM,0,13.1µM
CCCc1cc(N2CCN(C(=O)c3ccco3)CC2)n2c(nc3ccccc32)c1C#N,0,0,0,-,?,12µM
COC(=O)c1ccccc1NC(=S)NC(NC(=O)c1ccccc1[N+](=O)[O-])C(Cl)(Cl)Cl (centres undefined),0,0,0,7.38µM,0,0
Cc1ccc(N2C(=O)c3ccc(C(=O)N4CCN(c5ccccc5F)CC4)cc3C2=O)cc1,?,0,0,9.28µM,0,0
COc1ccc(NS(=O)(=O)c2ccc(C)c(C(=O)NC3CCN(Cc4ccccc4)CC3)c2)cc1,0,0,0,7.4µM,-,10µM
CCOc1ccc2[nH]c(=O)c(CN(Cc3nnnn3Cc3ccco3)C3CCCCC3)cc2c1,0,0,0,0,?,12µM
CCN(CC)S(=O)(=O)c1ccc(N/N=C/c2cc(OC)ccc2O)nc1,0,0,0,8.3µM,2.8µM,4.7µM
O=C(Nc1ccn(CCCN2CCN(c3ccccc3)CC2)c(=O)n1)OCc1ccccc1,-,-,0,-,-,-
COc1cc(C(C)=O)ccc1OCC(=O)c1cc(C)n(C2CC2)c1C,0,0,0,11.7µM,0,?
CC1CCN(S(=O)(=O)c2ccc3c(c2)c(=O)c(C(=O)NCCc2ccccc2)cn3C)CC1,0,-,-,-,-,-
Cc1ccc(N2C(=O)NC(=O)C(CCc3ccccn3)(Cc3cccc(Cl)c3Cl)C2=O)cc1 (centres undefined),0,0,0,2.3µM,0,0
CCc1nn2c(=O)cc(COC(=O)c3ccccc3NC(=O)COc3ccc(F)cc3)nc2s1,0,-,-,-,-,-
COc1ccccc1/C=N/NC(=O)c1ccc(Br)cc1,0,0,0,0,0,0
Cc1cccc(NC(=O)C2CCN(S(=O)(=O)c3c(C)nn(C)c3C)CC2)n1,?,0,0,?,25µM,0
CC(C)(C)c1n[nH]c(=S)n(/N=C/c2cccs2)c1=O,0,0,0,0,0,0
CCOc1ccc(N2C(=O)c3cccnc3C2Nc2ccc(C)cc2)cc1 (centres undefined),0,0,0,1.7µM,0,9.3µM
CCCn1c(SCC(=O)Nc2cc(Cl)ccc2OC)n[nH]c1=O,0,0,0,?,10µM,-
O=C(N/C(=C\c1ccccc1)C(=O)N1CCOCC1)c1cccc(Br)c1,0,0,0,7.4µM,?,?
